These results are taken from PubChem BioAssay AID588405 (Sanford-Burnham Center for Chemical Genomics, 2011).

Hit rate of the full screen: of about 360,000 compounds, about 6,200 (1.7%) were called active. This is one part of a sample in which actives are shown more often than they occur.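 How the source made its calls: active means inhibition of at least 50% at 20 µM; inactive means the rest.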

This test in a line: inhibition of PEG-3 promoter activity – cell-based, HeLa, luciferase luminescence, primary screen (AID 588405). Conditions: HeLa PEG-Prom luciferase reporter, overnight, at 20 µM, hits give high values. A general note: A reporter such as luciferase makes a cellular process visible.
In the case of `COc1ccccc1NC(=O)CC(NCCN(C)C)C(=O)O` (stereo not given), the inhibition (in general, the change of the read-out against control, counted positive when it falls) was 6.79% (inactive).

With `CC[C@]12c3[nH]c4ccc(OC)cc4c3CCN1C(=O)C(CC(=O)NCc1ccco1)C[C@@H]2C(=O)N1CCN(C(=O)C2CC2)CC1` (stereo not given in full), the inhibition is -6.85% (inactive).

With `Cc1noc(C)c1COc1ccc(C(=O)NCCOc2ccccc2)cc1`, the inhibition was -115% (inactive).

Turning to `O=C(NNc1c2ccccc2nc2ccccc12)c1cc2ccccc2cc1O`, the inhibition is 74.7% (active).

In the case of `Cc1ccccc1C(CC(=O)c1cccs1)C(C#N)C#N` (stereo not given), the inhibition is 98.4% (active).

In the case of `CCOc1ccc(N2CC(C(=O)N/N=C/c3sccc3C)CC2=O)cc1` (stereo not given), the inhibition is 13.4% (inactive).

With `CSc1ncnc2c1ncn2CC(=O)C1CCC2C3CCC4=CC(=O)CCC4(C)C3CCC12C` (stereo not given), the inhibition is 105% (active).

With `COc1ccc(NC(=O)c2cn(-c3ccccc3)nc2SC)cc1`, the inhibition is -78.1% (inactive).

In the case of `O=C(Nc1cccc([N+](=O)[O-])c1)N1CCc2ccccc2C1`, the inhibition was -236% (inactive).

For the molecule `CCOC(=O)c1c(-n2cnnn2)sc(C)c1C`, the inhibition was -0.91% (inactive).

Consider `COc1ccc(N2C(=O)NC(NS(=O)(=O)c3ccc(Cl)cc3)(C(F)(F)F)C2=O)cc1` (stereo not given), for which the inhibition is 10.8% (inactive).

Regarding `O=C(O)c1ccc(N/N=C/c2ccc3ncccc3c2)cc1`, the inhibition is 70.7% (active).

Turning to `CC(C)Oc1ccc(CN2CCC2(C)C(=O)NCc2ccc(C(F)(F)F)cc2)cc1` (stereo not given), the inhibition was 14.4% (inactive).

For the molecule `Fc1ccccc1COc1ccccc1CNCc1ccncc1`, the inhibition is 18.9% (inactive).

`COc1cccc2sc(N(CCCN(C)C)C(=O)C(c3ccccc3)c3ccccc3)nc12`: the inhibition was 99.4% (active).

With `Cc1nc2ccccc2nc(C)c1=NOCc1ccc(Cl)cc1Cl`, the inhibition is 29.6% (inactive).

`CC1(Cc2ccccc2C#N)C(=O)Nc2ccc(-c3ccc4[nH]ccc4c3)cc21` (stereo not given): the inhibition was 14.4% (inactive).

With `CCc1nc2ccc(C(=O)NCCNC(C)=O)cn2c1N(CC)Cc1cccc(Br)c1`, the inhibition was 5.16% (inactive).

`O=C(NCc1ccco1)c1cccc(-c2ccc3nncn3c2)c1`: the inhibition was 6.82% (inactive).

For the molecule `O=C(COC(=O)c1ccc(F)cc1F)Nc1ncccn1`, the inhibition was 22.2% (inactive).

In the case of `CCNC(=S)NNC(=O)c1ccc2ncccc2c1`, the inhibition was -28.3% (inactive).

Consider `Cc1ccc(N(Cc2cc(=O)[nH]c3ccccc23)C(=O)CCl)cc1`, for which the inhibition is 106% (active).

Regarding `Cc1oc2c(c1C(=O)N1CCOCC1)C(=O)c1ccccc1C2=O`, the inhibition is 97.9% (active).

Take `COc1ccccc1Cc1c(-c2ccc(Cl)cc2)nc2ccc(Cl)cn12`: the inhibition is -200% (inactive).

For `OC(c1cc(Cl)cc(Cl)c1)c1ncc(-c2ccccc2C(F)(F)F)[nH]1` (stereo not given), the inhibition is 35.8% (inactive).

Take `Cc1cccc(-n2ncc(Cl)c(Cl)c2=O)c1`: the inhibition is 109% (active).

For the molecule `CN(C)CC(O)COc1ccc(C(C)(C)c2ccc(OCC(O)CN(C)C)cc2)cc1` (stereo not given), the inhibition is 77.5% (active).

For `O=C(Nc1ccc(N2CCOCC2)cc1)c1cccc2c(-c3ccc(F)c(F)c3)coc12`, the inhibition was -8.12% (inactive).

`Cc1c(-c2ccccc2)nc(N)c(C#N)c1-c1cccs1`: the inhibition is 12.9% (inactive).

For the molecule `Cc1ccc(Sc2ccc(NC(=O)c3ccc(F)cc3)cc2C#N)cc1`, the inhibition was -1.6% (inactive).

Take `Cc1cc(Br)ccc1NC(=O)c1sc2ncn(CC(=O)N3CCN(c4ccccn4)CC3)c(=O)c2c1C`: the inhibition is 1.76% (inactive).

Regarding `O=C(Nc1ccc(Cl)c(C(F)(F)F)c1)C1Cc2c(-c3ccccc3Oc3ccccc3)ccnc2O1` (stereo not given), the inhibition was 26.9% (inactive).

As to `Cc1cc(Cl)ccc1-c1nc(NCCN(C)C)nc2ccsc12`, the inhibition is 5.65% (inactive).

Regarding `O=C(c1ccc(F)cc1)n1c(=S)nc2ccccn21`, the inhibition is -101% (inactive).

Take `CN(C)S(=O)(=O)c1cccc(C(=O)OCC(=O)N2CCCC2=O)c1`: the inhibition is -2.53% (inactive).

For the molecule `CCc1nc2c(OCC(N)=O)cccn2c1N(C)C(=O)c1ccc(OC)cc1`, the inhibition was -3.72% (inactive).

In the case of `CN(CCO)C(=O)c1nc[nH]c1C(=O)N(C)Cc1ccccc1`, the inhibition was -1.65% (inactive).

As to `CCc1ccc(/C=N/NC(=O)c2ccc(OC3CCCC3)cc2)s1`, the inhibition is 14.5% (inactive).

As to `COc1ccc(C(CC(=O)Nc2ccc(C)cc2)NC(=O)C(F)(F)F)cc1` (stereo not given), the inhibition is 3.66% (inactive).

Regarding `CC(C)NC(=O)Nc1ccc2c(c1)C(=O)N([C@H](C)CO)C[C@H](C)[C@@H](CN(C)Cc1ccc(C(F)(F)F)cc1)OCCCC[C@@H](C)O2`, the inhibition was 12.5% (inactive).

As to `OC(c1ccccc1)c1nc(/C=C/c2ccc(C(F)(F)F)cc2)cs1` (stereo not given), the inhibition is 3.42% (inactive).

On to `Cc1cccc2sc(N(CCCN(C)C)C(=O)CCS(=O)(=O)c3ccccc3)nc12`, for which the inhibition was 100% (active).

As for `O=C(NCc1ccc(F)cc1)c1cc(C2CCCCN2C(=O)c2cccs2)on1` (stereo not given), the inhibition is 12.7% (inactive).

For the molecule `Cc1occc1C(=O)N/N=C/c1ccc(-c2cccc([N+](=O)[O-])c2)o1`, the inhibition is -11.9% (inactive).

Consider `Cc1ccc(-c2nc3ccc(Br)cn3c2Cc2ccccc2C(F)(F)F)cc1`, for which the inhibition is -138% (inactive).

As for `CCN1CCC2(CC1)N=C(c1ccc(F)cc1)C(=S)N2C(=O)c1ccc(C)cc1`, the inhibition was 90% (active).

Take `O=C(NCc1ccc(F)cc1)c1cc(C2CCCCN2C(=O)C2CCCCC2)on1` (stereo not given): the inhibition was 2.91% (inactive).

Turning to `COc1ccccc1N1CCN(/N=C\C(Br)=C\c2ccccc2)CC1`, the inhibition was -183% (inactive).

As to `CCC(C)C(CO)NC(=O)/C=C/[C@H]1O[C@@H](n2cnc3c(NC(=O)c4ccccc4)ncnc32)[C@H](O)[C@@H]1O` (stereo not given in full), the inhibition is 10.6% (inactive).

Regarding `Cc1ccc2nc(-c3ccncc3)cc(C(=O)Nc3ccncc3)c2c1`, the inhibition is 70.2% (active).

For `CCOC(=O)C1(C)CCCN(C(=O)c2ccc(N(C)C)cc2)C1` (stereo not given), the inhibition was 0.13% (inactive).

Take `O=CNc1cc(-c2ccc(C(=O)N3CCOCC3)cc2)cn2c(-c3ccc(F)cc3)cnc12`: the inhibition is 38.7% (inactive).

With `CS(=O)(=O)/C(C#N)=C/c1cccn1S(=O)(=O)c1ccc([N+](=O)[O-])cc1`, the inhibition was -17.4% (inactive).

In the case of `O=C(/C=C/[C@H]1O[C@@H](n2cnc3c(NC(=O)c4ccccc4)ncnc32)[C@H](O)[C@@H]1O)NCc1ccccc1`, the inhibition is -2.88% (inactive).

With `CCOC(=O)Nc1ccc2c(c1)N(C(=O)CCN1CCN(CCO)CC1)c1ccccc1CC2`, the inhibition was 3.85% (inactive).

With `COC(=O)c1ccc(OCC(=O)NC(C)(C)C)cc1`, the inhibition was -42.5% (inactive).

Regarding `CCCCN(C=O)c1c(CC)nc2c(OCc3ccccc3C(=O)OC)cccn12`, the inhibition was 13.7% (inactive).

For `Cc1cc(N/C=C\C(=O)c2ccc(Cl)c(Cl)c2)no1`, the inhibition was -233% (inactive).

In the case of `CC(C)c1cc(C(=O)NC2CCCCCC2)c2ccccc2n1`, the inhibition is -6.57% (inactive).

In the case of `CCNC(=O)C1(C)CCN(C(=O)c2ccccc2)C1` (stereo not given), the inhibition was -7.38% (inactive).

For `COc1cccc(-c2cnc3c(NC(C)=O)cc(-c4cc(F)ccc4OC)cn23)c1`, the inhibition is 23.8% (inactive).

For the molecule `CCc1nc2c(OCc3ccccc3)cccn2c1N(C)C(=O)c1ccco1`, the inhibition was 11.6% (inactive).

Turning to `Cc1cccc(NC(=O)CN2CCN(C(=O)C3CCN(C(=O)/C=C/c4ccccc4)CC3)CC2)c1C`, the inhibition was -10.7% (inactive).

For the molecule `CC(C)CCNC(=O)c1[nH]c(C(F)(F)F)nc1-c1ccccc1`, the inhibition was 11.4% (inactive).

For the molecule `O=C(Cc1csc(Nc2nc(=S)[nH]c3ccccc23)n1)NCCCN1CCN(c2cccc(Cl)c2)CC1`, the inhibition was 53.1% (active).

Take `CCOc1ccc(N(CC(=O)NCC2CCCO2)S(=O)(=O)c2ccc(C)cc2)cc1` (stereo not given): the inhibition is 14.4% (inactive).

`O=C(NCC(O)c1nc2ccccc2[nH]1)c1ccc(Br)cc1` (stereo not given): the inhibition is -5.63% (inactive).

As to `C/C(=N/Nc1nc(-c2ccccc2)c(CC(=O)O)s1)c1ccccc1`, the inhibition was -245% (inactive).

For the molecule `OC[C@@H]1CN(Cc2ccc(-c3ccccc3)cc2)C[C@H](n2cnc3c(NC4CCCC4)ncnc32)O1`, the inhibition is 19.6% (inactive).

Take `O=C(NC1CCCC1)C1CCN(C(=O)Nc2cccc(Cl)c2)CC1`: the inhibition is 17% (inactive).

As to `CN(C)CCCNC(=O)/C=C/c1ccc(OCc2c(F)cccc2Cl)cc1`, the inhibition was 70.2% (active).

Consider `Cc1ccc(Cn2c(C)c(C(=O)NCc3ccccc3C(F)(F)F)sc2=O)cc1`, for which the inhibition is 18.5% (inactive).

As to `Cc1ccc(N2C(=O)CC(NCc3ccc4c(c3)OCO4)C2=O)cc1Cl` (stereo not given), the inhibition was -15.9% (inactive).

On to `Cc1ccc(-c2cnc(C(O)c3cccc(C)c3C)[nH]2)cc1` (stereo not given), for which the inhibition is -14.4% (inactive).

As to `CC1(C(=O)Nc2cccc3cccnc23)CCN1C(=O)CCC1CCCC1` (stereo not given), the inhibition is 10.3% (inactive).

As to `CC(C)(C)C(=O)NC(NC(=S)Nc1ccc(S(N)(=O)=O)cc1)C(Cl)(Cl)Cl` (stereo not given), the inhibition was 17% (inactive).

For `CCCOc1ccc(/C=N/NC(=O)C2CC2)c(OCCC)c1`, the inhibition was -4.16% (inactive).

As to `Nc1ccccc1SC(C[N+](=O)[O-])c1ccccc1` (stereo not given), the inhibition was 63.5% (active).

Regarding `COc1ccc(OC)c(NC(=O)CN(C)CCOc2ccc(Br)cc2)c1`, the inhibition was 7.53% (inactive).

In the case of `COc1ccc(-c2nnc(SC(=O)N3c4ccccc4Sc4ccccc43)o2)cc1`, the inhibition is 51.3% (active).

As for `CCOC(=O)c1ccc(NC(=O)CNC(=O)c2ccco2)cc1`, the inhibition is 102% (active).

Turning to `COC(=O)c1ccc2nc(-c3ccc(OC)c(OC)c3)c(Cc3ccccc3)n2c1`, the inhibition is -21.6% (inactive).

As to `Cc1ccc(NC(=S)N(CCCN2CCCC2)Cc2cccn2Cc2ccc(Cl)cc2)cc1`, the inhibition is 83.4% (active).

`FC(F)(F)c1ccccc1Cc1c(-c2ccccc2)nc2c3ccccc3ccn12`: the inhibition is -34.1% (inactive).

Regarding `Cc1cc(C)cc(NS(=O)(=O)Cc2ccccc2)c1`, the inhibition was -13.5% (inactive).
